From PubChem BioAssay AID1508600 (Functional Genomics Laboratory (NCATS/FGL), 2020)
The campaign covered roughly 53,000 sequences. About 3,700 (7%) were called active. Only a selection was taken, and actives are over-represented in it overall. Values without a mark were called inactive.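 How the source made its calls: active means gene knockdowns whose robust z-score for IL-1 alpha signal is at least 2 or at most -2, so actives lie on both sides; inactive means the rest.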

Assay: Components of the Cytosolic LPS Sensing Pathway: Gene Identification via Genome-wide siRNA Screen;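 further: robust z of the log signal after scaling to non-targeting control siRNA wells of the plate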
Conditions: RAW264.7 macrophages, IL-1a HTRF, actives lie on both sides, screened at 100 nM (by protocol), cells primed 5 h with Pam3CSK4 first
How it was run: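 Read-out: IL-1a HTRF on supernatant, divided by plate negative-control median ×100, log-transformed and converted to robust z-score. Cells were RAW264.7 given 100 nM siRNA, Pam3CSK4-primed 5 hours, then LipidA-transfected 24 hour.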

| Sequence | z-score |
| --- | --- |
| GGUUCAGACACCACUUCAGTT against Bgn | 2.56 (active) |
| GGCCAGCAGACUAUUUAUUTT against Derl1 | 0.304 |
| GGCCUGGAUUCCUUAACAATT against Lgi1 | -3.23 (active) |
| GGACUAUGAGCAGAUGAAGTT against Calcb | -0.217 |
| GGAUCUGUUACUCUGAUACTT against Pias4 | 0.847 |
| UUCCCACUCUGACUAUUUUTT against Olfr970 | -0.0332 |
| GGAGAUACUGAAAGAGGCCTT against C1qtnf12 | -1.25 |
| GGCUAUUAGGUUUGAAAUCTT against Grsf1 | 0.351 |
| GGAAGAAAAAAAAUCUCCATT against Frmd3 | 0.577 |
| GGAAAACACAGCUACGGAATT against Ak5 | 2.21 (active) |
| GGAGCUGCUUGCUCAAAGATT against Tmem65 | 0.61 |
| GGAAAAGUAUUGGUAGACGTT against Steap4 | -1.73 |
| GCAUCGCUAAGUCCGUCUUTT against Aqp4 | -0.1 |
| CCUUCCAUGGUGAGGAUAATT against Stim1 | -2 (active) |
| GGUGUCAUUCACAAAAACUTT against Csnk1g1 | -1.09 |
| GGUCUGGUGUUGUAGGAUATT against Map1lc3b | 2.71 (active) |
| GGGAAAUGUUGUAGUAGAUTT against Rars2 | 0.535 |
| GGGUAUGGUUUCAUCACUUTT against Boll | -2.71 (active) |
| GGACUUAUUCGAUAUAGUATT against Nt5c1b | -1.23 |
| UUCUGUGAUCAUGUCUUCUTT against Tuba1b | -1.6 |
| GGAAGAUUCCGACUUUAUUTT against Irs4 | 0.69 |
| GGAUUCUGCUAGCAGUUCATT against Csn1s2a | -0.477 |

| Sequence | z-score |
| --- | --- |
| GGGUUGAUAGAAGUUUUUATT against Cpeb1 | 0.612 |
| GGUGACACUCAAGGUGUCATT against Ldlrap1 | 2.23 (active) |
| GGGACAAAAUUAUUCCUCCTT against Med14 | -0.977 |
| GAUGCUCUCUGCUCUGAGATT against C030016D13Rik | -0.0555 |
| GGUCGACAGACUCUUGCAUTT against Mylk3 | -0.982 |
| GCUUAUAACAGUUGAUGAGTT against Ndufs4 | -0.54 |
| GGUUAAAGUCCUUCAGUAUTT against Tubb3 | 2.83 (active) |
| CCCUAUCCUGUUCAUCUCUTT against Gpr50 | 2.83 (active) |
| GGGCCUAUGUGCUUUAUAUTT against Usp8 | -0.0584 |
| GCUAUUGCUCGCAUCAAUGTT against Prps1l1 | 0.989 |
| GGUCAUCCCAUCUUACAAATT against 4933431E20Rik | 0.649 |
| GCUCAGAUUUGCUUUAUGATT against Ube2r2 | 0.367 |
| GGCCUGUUUUGAAGUAGAATT against B630019K06Rik | 0.352 |
| GGGCCUCAUCUUUGUGGUATT against Arf5 | 0.359 |
| GCGCAGAUAUCCUGGUUUGTT against Dhx36 | 2.28 (active) |
| GGAGUUGCCUCUGAAGACCTT against Ccm2l | 0.797 |
| GGAGCUCUGUGAAUCUCUUTT against Ska1 | -0.796 |
| GGCCCUUACUUCCACAUCATT against Fam104a | -0.711 |
| GCCUUUUAGCUGUUCAGGATT against Nlrc5 | 1.83 |
| GGACACCUACUUGGUAUUGTT against Epor | -0.632 |
| GGCAAGAGUGAAUUUAAGATT against Nt5e | -0.292 |
| GGAGUAGUAGCUAUUAUAUTT against Kctd9 | 1.89 |

| Sequence | z-score |
| --- | --- |
| CCUGUUUCAGUCAUUAGUGTT against Slc22a2 | 2.6 (active) |
| CCAGUCCAUUGAAUAGUUCTT against Papola | 0.329 |
| GGACUACCAUCGACCUUCATT against Nek2 | 1.15 |
| GGACAUGAAAGUUGACCUGTT against Mrps31 | 0.465 |
| AACACUGGGUACAUCUACATT against H2-Q7 | 1.75 |
| GGAUGACAUGUCAUCAAAGTT against Vmn1r89 | -1.38 |
| GGACAUAAAAGUGUCUCGATT against Cldn13 | 0.16 |
| GGCUCAAUAAUGUUUUCAATT against Smpd3 | 3.18 (active) |
| GGAUGUAACUAGUAACUUUTT against Kcnn3 | 0.108 |
| CCUCCUUUUUUCUCUGUCUTT against Ugt1a9 | -2.79 (active) |
| GGGAAAUGGUGAAUCACAGTT against Dpp8 | 2.25 (active) |
| GGACAAGCUGAGGUGAAAATT against Maats1 | -1.08 |
| GGCAAACUUAUCUUCUUCUTT against Ahsa1 | -1.89 |
| GGUGACCACUUUUAUCUGATT against Olah | 0.601 |
| GGAUUCUAUGACAAAGACATT against Ddx3x | 1.84 |
| GGAUAGCUCUAUUAUCUCUTT against Serpinb3a | 1.24 |
| GGUUUGGAUGUGAAACAAGTT against Myot | -0.861 |
| CCGUGCACAACAUUGCCUATT against Qtrt1 | -0.552 |
| CCCAAUGUUUCUAAUCAUGTT against Arhgap12 | 0.306 |
| GGCCAUUUGUUAGGACCUGTT against Prmt6 | 0.205 |
| GGGCACCUUAUACCAUAGATT against Bfar | 0.345 |
| CCUAUAAUGGAGAUGAUACTT against Spty2d1 | -0.46 |

| Sequence | z-score |
| --- | --- |
| GGUUAAGUGUGUUAAGUUCTT against Cipc | 1.48 |
| GCACAACUUAUGACUGAAATT against Emc4 | 1.66 |
| GCCAGUUCAUACAAGAGGGTT against Zfp946 | 0.623 |
| GCUAGGUAUACAGCCAAAGTT against Spryd4 | -0.699 |
| CGAUUACUUGGAAAACCAATT against Ifne | -1.21 |
| GCCUUUGAUAGUGGUGAAUTT against F11r | -3 (active) |
| AUGGUGCUGUUUUAUUUGUTT against Olfr671 | -0.807 |
| GCUUUUCCGUGAUCAUACATT against Tex14 | 0.0691 |
| GGUGGUUGUUAUUGAAAAGTT against Mical3 | 1.34 |
| GGACAAGCAAGAAGGAAUUTT against Polr2j | -2.43 (active) |
| CCAUACAUAAAAAGCCGCCTT against Il1rl1 | 1.29 |
| GGCCCGAAACAAGAAAUCCTT against Ikbke | 0.957 |
| GCUUUGAGAGGUGUUGAUATT against Gm6116 | -0.864 |
| GCUUCGUGGCUUUUUAUGATT against Dlgap3 | -0.788 |
| GGGCUCUAGCUAAAAACGATT against Med10 | 1.23 |
| CCAGAGUACAGUGUAGUCATT against Hspb6 | 0.508 |
| GGGUCAGAUGGUACCAAGATT against Adamts18 | 0.0174 |
| CCCUCUAUCAGUUACCCUGTT against Mcpt2 | 0.686 |
| GGGACAGUUAGUCAGUAAGTT against Pus7l | 0.196 |
| GGAAGCUUACAUUGUGAAGTT against Unc5c | -0.735 |
| GGACUAGCAGUAAUAAAAGTT against Zdhhc9 | -2.37 (active) |
| GAGGAAGACACUUUUCCUGTT against Atp23 | 0.765 |

| Sequence | z-score |
| --- | --- |
| ACUUCCUGAUUGAGAGAAATT against Olfr497 | -0.319 |
| GCAUAAGGACCCUUUGUCATT against Rasl10b | -1.27 |
| GGACAGUUCAGAACAAAUUTT against Ccbe1 | -0.168 |
| GGGAUCAAUGCUUAAUACATT against Zfp2 | 1.1 |
| GGGCAAGUACAAGCGUAACTT against Jph4 | -1.5 |
| CGAAUGAAAGAAUACCGUGTT against Dnajc6 | 0.0901 |
| GGAUGUACACAGAAGGCCATT against Sucnr1 | 3.47 (active) |
| GCCCUACCUUGAAUCCCAUTT against Olfr532 | -1.75 |
| GGAUAAGGUAGAAUUACUGTT against Slc26a4 | 3.06 (active) |
| GGACAUUGAGAACAUUAUCTT against Caln1 | -1.14 |
| GUUCGGUACAACUUUUCUGTT against Alx4 | 0.326 |
| GGAAUCUAGCUGAGAAAAUTT against Lepr | -0.62 |
| GGAAAACUUGAGGCGGAUCTT against Enkd1 | 2.63 (active) |
| GGCCGUAAUAUCUCCUCCUTT against Krt13 | 1.41 |
| CCCUAAUAGGUCAAUAAAGTT against Vmn1r71 | -0.0066 |
| GGGUUUCCACAGACAAUGUTT against V1rg10 | -0.837 |
| GGAACAAAGAUUGAGAGAATT against Sltm | -1.62 |
| CCAGAUUCGAAUAUCUAAGTT against Mrps30 | 0.935 |
| GGAGACCUUAAAAGAACAUTT against Ccdc134 | 0.775 |
